Experimental data taken from PubChem BioAssay.

Columns and labels:
[1] = target: Tumor necrosis factor receptor superfamily member 10B (Homo sapiens) (UniProt O14763); test: caspase-8 TRAIL sensitization, hit retest, confirmation, cell-based, NB7+caspase-8, with/without TRAIL, luminescence panel (AID 651596); settings: NB7 neuroblastoma + caspase-8, TRAIL sensitization, luminescence viability, with TRAIL, mean of runs, at 10 µM, stronger effect = higher value
[2] = as above; settings: NB7 neuroblastoma + caspase-8, without TRAIL, luminescence viability, without TRAIL, mean of runs, at 10 µM

Tumor necrosis factor receptor superfamily member 10B (Homo sapiens), sequence (O14763 whole entry, looked up): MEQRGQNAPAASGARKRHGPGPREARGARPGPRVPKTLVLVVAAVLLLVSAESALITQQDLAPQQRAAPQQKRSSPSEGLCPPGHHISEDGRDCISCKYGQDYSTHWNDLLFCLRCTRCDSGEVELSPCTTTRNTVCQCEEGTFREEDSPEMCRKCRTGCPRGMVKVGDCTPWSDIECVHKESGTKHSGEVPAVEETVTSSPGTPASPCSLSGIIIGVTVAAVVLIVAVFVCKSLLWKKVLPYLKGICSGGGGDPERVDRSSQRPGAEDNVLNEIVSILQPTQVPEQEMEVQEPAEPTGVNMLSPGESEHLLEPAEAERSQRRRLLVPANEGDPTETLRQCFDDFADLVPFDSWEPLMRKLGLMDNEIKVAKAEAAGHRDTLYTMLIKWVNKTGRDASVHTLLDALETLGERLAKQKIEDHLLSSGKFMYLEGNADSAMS

| Compound | activity [1] | activity [2] |
| --- | --- | --- |
| O=C(NC1=NCCS1)c1cccs1 | -8.57% | -38% |
| CCN1CCN(Cc2ccc(NC(=O)c3cc(NC(=O)c4cnnc5ccccc45)cc(OC)c3)cc2C(F)(F)F)CC1 | 55.2% | 93.9% |
| NC(=O)c1ccsc1NC(=O)c1coc2ccccc2c1=O | 36.1% | 33.8% |
| CCCCCCCCCCCCCCCC[n+]1ccc(C(N)=O)cc1 | 92.1% | 88.5% |
| N#Cc1c(/N=C/c2cccs2)sc2c1CCCCC2 | 65.7% | 35.4% |
| COc1cc(OC)nc(Nc2nc(C(N)Cc3ccc(C(F)(F)F)cc3)cs2)n1 (configuration not stated) | 33.2% | 77.7% |
| CC(=O)Nc1ccc(/C=N/Nc2nc3ccccc3[nH]2)cc1 | 76.2% | 75.5% |
| COC(=O)c1ccc2c(c1)C(C)(C)C(/C=C/c1ccc(O)cc1)=[N+]2C | 43.9% | 76.1% |
| CCOc1ccc2nc(NC(=O)c3cccc(N4C(=O)CCC4=O)c3)sc2c1 | 65.7% | 81.5% |
| C/C(=N\Nc1nc(C)cc(-c2ccccc2)n1)c1cccc(N)c1 | 41.5% | 32.7% |
| Cc1nnc(NC(=O)c2nc(S(=O)(=O)Cc3ccccc3C)ncc2Cl)s1 | 94.7% | 89.8% |
| O=C(COC(=O)c1n[nH]c2ccccc12)NC(=O)NC12CC3CC(CC(C3)C1)C2 | 51.5% | 57% |
| CC1(C)N=C(N)N=C(N)N1c1ccccc1 | 83.4% | 87.2% |
| CCc1nnc(NC(=O)CSc2nc(C)cc(C)c2C#N)s1 | 81.2% | 80% |
| COc1ccc(C(=O)Nc2ccccc2C(=O)N/N=C/c2ccncc2)cc1OC | 97.7% | 96.3% |
| CN(C)c1ccc(C(=O)Nc2nc3c(s2)CCCC3)cc1 | 51.9% | 48.6% |
| Cc1ccc2nc(NC(=S)NC(=O)c3cccs3)sc2c1 | 82.5% | 74.8% |
| Nc1c(-c2ccccc2)cnc2cc(-c3ccccc3)nn12 | 73% | 67.4% |
| Cc1cccc(NC(=O)c2ccc3c(c2)OCCO3)c1 | 85% | 83.5% |
| CC(C)n1c(/C=C/c2ccccc2)nc2ccccc21 | 63.2% | 69.3% |
| O=C(Nc1ccc(N2CCOCC2)cc1)c1csc(COCCO)n1 | 54.5% | 59.1% |
| COc1ccc2nc(Nc3ccccc3OC)sc2c1 | 68.3% | 59.2% |
| C=C(C)[C@@H]1C2=CC(C(=O)OC)=C(C[C@H](C(=C)C)[C@H]3O[C@H]3C3=C[C@H]1OC3=O)O2 | 72.2% | 96% |
| CC(C)COCc1ccc(O)c2ncccc12 | 38.6% | 32.1% |
| Nc1nc(N)c2nc(-c3ccccc3)c(N)nc2n1 | 74.7% | 80.7% |
| Fc1cccc2sc(Nc3nnc(-c4ccccc4)o3)nc12 | 71% | 73% |

| Compound | activity [1] | activity [2] |
| --- | --- | --- |
| Cc1ccc(-c2nc(-c3ccncc3)no2)c(Cl)c1 | 63% | 57.1% |
| O=C(c1ccccc1)n1c(=S)nc2ccccn21 | 86.2% | 85.5% |
| c1ccc(-c2cc3cc4c(cc3cn2)OCO4)cc1 | 43.8% | 29% |
| CCOC(=O)c1nnn2c1nc(Nc1cccc(C(F)(F)F)c1)c1ccccc12 | 8.35% | 52.4% |
| N#C/C(=C\c1cc(Cl)cc(Cl)c1O)C(=O)NC1CCCCC1 | 26.5% | 47.6% |
| Oc1ccc(-c2nnc(SCC3CCCCC3)o2)cc1 | 70.1% | 84.3% |
| Cc1cc(O)c(C(=O)/C=C/c2ccc(Cl)cc2)c(=O)o1 | 83.4% | 79.5% |
| Cc1ccc(-c2cc(-c3ccccc3)no2)c(O)c1 | 71.8% | 60.2% |
| Cc1cccc(NC(=O)c2nc[nH]c2C(=O)N[C@@H](CCCCNC(=O)OC(C)(C)C)C(=O)OC(C)(C)C)c1 | 80.3% | 77% |
| CC(C)c1onc(C(=O)N2CCN(C(c3ccccc3)c3ccccc3)CC2)c1[N+](=O)[O-] | 98.1% | 93.9% |
| CCOc1ccc(NC(=O)Nc2cccnc2)cc1 | 55.2% | 40.9% |
| c1ccc(-c2cnc(-c3ccccc3)nn2)cc1 | 64.9% | 68.4% |
| O=C(Nc1cccc(Cl)c1)c1nc[nH]c1C(=O)NCCCNC(=O)c1[nH]cnc1C(=O)Nc1cccc(Cl)c1 | 45.5% | 77.4% |
| Cc1ccc(S(=O)(=O)N2CCCCC2)cc1NC(=O)Cn1ncc(Cl)c(Cl)c1=O | 98.7% | 99.3% |
| NC(Cc1ccccc1)c1csc(NC(=O)Nc2ccccc2Oc2ccccc2)n1 (configuration not stated) | 61.5% | 78.7% |
| Cc1cc(N/N=C\c2ccccc2)nc(-c2ccccc2O)n1 | 41.2% | 24.4% |
| O=C(NOCc1ccccc1)c1ccc(Cl)cc1Cl | 62.6% | 55.5% |
| Cc1ccccc1Nc1nc(N)nc(CCl)n1 | 98.5% | 96.2% |
| O=C(Nc1ccc(N2CCOCC2)c(F)c1)c1cccs1 | 48.5% | 63.3% |
| Cc1nc(SCC(=O)Nc2nccs2)c(C#N)c(C)c1C | 90.8% | 92.1% |
| Cc1ccc(C(=O)Nc2ccc3c(c2)OCCO3)cc1 | 90.4% | 90.2% |
| Cc1c(P(=S)(c2ccccc2)c2ccccc2)[n+]2ccccc2n1C/C=C/c1ccccc1 | 83.3% | 56.9% |
| O=C(NN=Cc1ccc2c(c1)CCN2)c1cccs1 | 47.9% | 57.8% |
| c1cc(-c2cc3cc(N4CCOCC4)ccc3o2)cs1 | 77.3% | 67.4% |
| CC(=O)Nc1sc(C)c(C)c1C(=O)OCC(=O)N(CC(C)C)c1c(N)n(Cc2ccccc2)c(=O)[nH]c1=O | 97.5% | 98.9% |
| CCC(=O)Nc1ccc(NC(=O)c2ccco2)cc1 | 35.1% | 41.4% |

| Compound | activity [1] | activity [2] |
| --- | --- | --- |
| O=C(Nc1ccc2c(c1)OCCO2)C(=O)c1c[nH]c2ccccc12 | 83.2% | 90.5% |
| CNC(=S)N1N=C(c2ccccc2)CC1c1ccc(Br)cc1 (configuration not stated) | -12.4% | -42.7% |
| Cn1cc(S(=O)(=O)CC(=O)N2CCCc3ccccc32)c2ccccc21 | 1.93% | -0.4% |
| CCCCN(CC)CCCNC(=O)C1c2ccccc2C(=O)N(C)C1c1cn(C)c2ccccc12 (configuration not stated) | 71.8% | 69.7% |
| CCOc1ccc(-c2c(C#N)c(N)nc3c2c(=O)n(C)c(=O)n3C)cc1OC | -4.4% | -21.2% |
| Cc1nn(-c2ccccc2)c(/N=C/c2ccc(O)cc2)c1-c1ccccc1 | 39.1% | 13.9% |
| O=C1Nc2cc(C(=O)NCCN3CCCCCC3)ccc2S/C1=C/c1ccccc1F | 82.5% | 96% |
| O=C(Nc1ccc(N2CCCCC2)cc1)c1ccccc1 | 69.6% | 58.5% |
| Cc1ccc2nc(NC(=O)c3ccccc3F)sc2c1 | 67.5% | 64% |
| CCN1CCN(c2ccc(S(=O)(=O)N3CCCCC3)cc2NC(=O)c2ccc([N+](=O)[O-])s2)CC1 | 49.6% | 54.1% |
| CCOc1cc(/C=C\[N+](=O)[O-])ccc1OCC(=O)Nc1ccccc1C | 88.8% | 91.9% |
| O=C(Nc1nc2cc3c(cc2s1)OCCO3)c1cccs1 | 66.6% | 64.6% |
| O=C(c1ccc2c3n(nc2c1)-c1ccccc1CO3)N1CCCCC1 | 79.2% | 78.4% |
| Cc1ccc(C(=O)Oc2ccc(C(=O)COC(=O)c3cnccn3)cc2)cc1 | 19.9% | 31.6% |
| N=NC(=O)c1ccccc1Nc1c(O)[nH]c2ccccc12 | 93.5% | 92.1% |
| CCOC(=O)N1CCN(C(=O)c2ccc(Cn3c(=S)[nH]c4ccc(Br)cc4c3=O)cc2)CC1 | 73.5% | 58.9% |
| CCOc1ccc(OCC(=O)Nc2cccc(S(=O)(=O)NC3=NCCC3)c2)cc1 | 68.9% | 64.6% |
| Cc1cccc(Cn2ncc(Cl)c(Cl)c2=O)c1 | 92.2% | 98.9% |
| Oc1ccccc1-c1cc(-c2ccccc2)no1 | 46.3% | 37.7% |
| O=C1C(=Cc2ccccc2Cl)CCc2ccccc21 | 62.3% | 51.9% |
| O=C(CSc1nnc(NC(=O)c2ccc(F)cc2)s1)NCc1ccco1 | 64.4% | 62.4% |
| Cc1ccc2nc(-c3ccccn3)oc2c1 | 75.3% | 64.1% |
| CCOc1cc(C(=O)O/N=C(\N)c2ccccn2)cc(OCC)c1OCC | 91.1% | 78.5% |
| COc1ccc(/C=N/OC(=O)Nc2ccccc2OC)cc1 | 56.9% | 63.3% |
